Here are results for 13 compounds from PubChem BioAssay (NCI).

Assay in all cases: NCI-60 one-dose screen, 48 h (100 = growth as untreated, 0 = no growth, -100 = all killed)
What all share (conditions): 10 µM unless noted

The subject of assay [1] is DU-145 prostate.
Assay [2] deals with K-562 leukemia.
The subject of assay [3] is MALME-3M melanoma.
Assay [4] has as its system MDA-MB-231 breast.
Assay [5] relates to RXF 393 renal.
In assay [6] the test system is SF-268 CNS.
For assay [7], the system named is SF-295 CNS.
Assay [8] has as its system SF-539 CNS.
Assay [9] deals with UACC-257 melanoma.
Assay [10] deals with M14 melanoma.

SMILES strings stand for the structures. The panel holds about 83,000 compounds, 20% with a hit somewhere; the sample as a whole holds those more often.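 48-hour exposure, single concentration, 96-well plates; percent growth endpoint where 0 means no net growth. Active: below 10.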 Unmarked numbers belong to inactive results. The source made the active and inactive calls.

With `C/C=C/C/C=C/[C@H](C)C[C@H](O)[C@@H]1C[C@@H]2O[C@H]2/C=C/[C@@H]2OC(C)(C)O[C@H]2/C=C/C[C@H](C)CC(=O)O1`, the growth in assay [1] is 36.1%; in [2], 30.1%; in assay [3], 87.6%; in assay [4] it was 61.6%; in assay [5] it was 81.1%; in assay [6], 46.9%. Also, the growth in [7] is 28.8%; in assay [8] it was 71%; in [9], 69.9%; in assay [10], 36.8%.

For `O=C(/C=C/c1cccc(O)c1)c1cccc(-n2cc(-c3ccc(Cl)cc3)[nH]c2=O)c1`, the growth is -69.8% (active) in assay [1]; -18.4% (active) in assay [2]; -36% (active) in [3]; -17.3% (active) in assay [4]; -61.1% (active) in assay [5]; -68.3% (active) in [6]. The growth in assay [7] was 4.32% (active); in assay [8] it was -89.7% (active); in assay [9], 22.1%; in assay [10], -13% (active).

Take `O=C(Nc1cccc(Cn2c(=O)[nH]c3ccc(Oc4ncccn4)cc3c2=O)c1)c1ccc(Cl)cc1`: the growth was 62.3% in assay [1]; 4.84% (active) in assay [2]; 41% in assay [3]; 53.6% in [4]; 51.4% in assay [5]; 56.8% in assay [6]. Moreover, the growth is 39.4% in assay [7], 59.2% in assay [8], 25.9% in [9] and 57.8% in assay [10].

Take `O=C(N/N=C/c1ccccc1Cl)c1cccc2ccccc12`: the growth in assay [1] is 115%; in assay [2], 93.7%; in assay [3] it was 97.9%; in assay [4], 105%; in assay [5], 110%; in assay [6], 104%. Further, the growth is 99.7% in assay [7], 108% in assay [8], 111% in assay [9] and 106% in [10].

Consider `O=C(Nc1cccc(Cn2c(=O)[nH]c3ccc(Oc4ncccn4)cc3c2=O)c1)c1cccc(F)c1`, for which the growth in assay [1] is 80.1%; in assay [2], 45.1%; in assay [3], 97.2%; in assay [4], 74.7%; in [5], 87.1%; in assay [6], 74.1%. In addition, the growth in [7] is 81.8%; in assay [8], 80.1%; in assay [9], 67.3%; in assay [10], 78.6%.

As for `O=c1c(N=Nc2nccs2)c(-c2ccccc2)[nH]n1-c1nc(-c2ccccc2)cs1`, the growth is 43.8% in assay [1]; 32.4% in [2]; 72% in assay [3]; 53.1% in assay [4]; 65.2% in assay [5]; 32.3% in [6]. In addition, the growth in assay [7] is 25%; in assay [8] it was 39.7%; in assay [9], 39.6%; in assay [10], 28.3%.

Turning to `O=C(/C=C/c1ccc(Br)cc1)c1ccccc1`, the growth in assay [1] is 95.6%; in assay [2], 59.4%; in assay [3], 104%; in assay [4] it was 101%; in assay [5], 98.7%; in assay [6] it was 90.9%. For the same compound, the growth in [7] is 96.7%; in assay [8], 100%; in [9] it was 84.3%; in assay [10], 87.6%.

With `COc1ccc(-c2nnc(SCC(=O)Nc3ccc(C(=O)/C=C/c4cc(OC)c(OC)c(OC)c4)cc3)n2-c2ccccc2)cc1OC`, the growth in assay [1] was -29.4% [100 µM] (active); in assay [2], 31.4% [100 µM]; in assay [3], -33.4% [100 µM] (active); in [4], -44.6% [100 µM] (active); in [5], -24.7% [100 µM] (active); in [6] it was -52.2% [100 µM] (active). For the same compound, the growth was -86.2% [100 µM] (active) in assay [7], 1.43% [100 µM] (active) in assay [8], 22.1% [100 µM] in assay [9] and 1.87% [100 µM] (active) in assay [10].

As to `O=C(NCCNCCO)c1cc([N+](=O)[O-])cc([N+](=O)[O-])c1O`, the growth was 99.3% in [1]; 102% in assay [2]; 107% in [3]; 109% in [4]; 109% in assay [5]; 102% in assay [6]. The growth in assay [7] is 101%; in assay [8], 106%; in [9], 103%; in assay [10] it was 102%.

For `CC(=O)/C(=C/c1ccc(-c2ccccc2)cc1)C(=O)c1ccccc1`, the growth was 87.1% in assay [1]; 64.2% in assay [2]; 89.3% in [3]; 92.5% in assay [4]; 90.6% in assay [5]; 85.9% in [6]. Further, the growth in [7] is 92.3%; in [8], 85.1%; in assay [9], 80.2%; in [10], 79.8%.

Regarding `Ic1ccc(SSc2ccc(I)cc2)cc1`, the growth is 103% in [1]; 95.5% in assay [2]; 114% in [3]; 87.8% in [4]; 99.7% in [5]; 59.2% in [6]. In addition, the growth is 77.5% in [7], 86.1% in assay [8], 88.1% in assay [9] and 104% in [10].

`C/C=C(/C)C(=O)OC1C=C(CO)C(=O)C(OC(=O)C2(C)OC2C)C1C(C)C` (stereo not given): the growth in [1] is 6.72% (active); in assay [2] it was 1.51% (active); in [3], -77.4% (active); in assay [4] it was 1.48% (active); in assay [5], -74.3% (active); in assay [6], 13.3%. Moreover, the growth is -20.5% (active) in assay [7], -65.6% (active) in assay [8], -9.59% (active) in assay [9] and -49.2% (active) in [10].

`Cc1nc2c(nnn2-c2ccccc2)c2nc(-c3ccccc3)oc(=O)c12`: the growth in assay [1] is 117%; in [2] it was 106%; in assay [3], 115%; in assay [4], 109%; in [5], 109%; in assay [6] it was 108%. Moreover, the growth in assay [7] is 101%; in assay [8], 97.7%; in [9], 123%; in assay [10], 102%.
